From PubChem BioAssay (NCI) come the findings set out here.

About 83,000 compounds went through this panel and 20% of them were active in at least one assay; those are over-represented in the sample as a whole.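 In brief: 96-well plates, 48 h treatment, single concentration, percent growth endpoint.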 Values without a mark were called inactive. The source made the active and inactive calls. Rule for the calls: active = growth percent below 10; inactive = the rest.

One assay has as its system OVCAR-8 ovarian. Put plainly: NCI-60 one-dose screen, 48 h (100 = growth as untreated, 0 = no growth, -100 = all killed). The following applies: 10 µM unless noted.
For `COc1ccc(-c2nc(SCC(C)C)nc(N/N=C\c3cccc([N+](=O)[O-])c3)c2C#N)cc1`, the growth was 25.5%.
Still for that read-out and setting: for `C=C1C(=O)O[C@@H]2C[C@@H](C)CCC(=O)[C@](C)(OC(C)=O)C[C@H](OC(=O)/C(C)=C\C)[C@@H]12` the value was 66.8%; for `C=C1C(=O)O[C@@H]2C[C@@H](C)/C=C\C(=O)[C@](C)(OC(C)=O)C[C@H](OC(=O)/C(C)=C\C)[C@@H]12`, -16.1% (active).
Turning to `CCCCCCNC(=O)Oc1ccc(/C(=C(/C)c2ccc(OC)cc2)c2ccc(OCCN3CCCC3)cc2)cc1`, the growth is 86.6%.
On the same count and under the same terms, for `CN(C)c1ccc(/C=N/Nc2nc(N/N=C/c3ccc(N(C)C)cc3)nc(N3CCOCC3)n2)cc1` the value was 99%; for `COc1ccc(-c2oc3cc(O)cc(O)c3c(=O)c2OC)cc1O`, 26.8%.

The next assay deals with OVCAR-5 ovarian. The assay is described as above. The settings on record: 10 µM unless noted.
As for `O=C(COc1ccc(/C=C2\SC(=O)NC2=O)cc1)Nc1ccc(C(=O)/C=C/c2cc3ccccc3nc2Cl)cc1`, the growth was 110%.
In the case of `CC(C)Sc1nc(NC2CC2)c(C#N)c(-c2ccccc2)n1`, the growth is 84.4%.
As for `O=C(COc1cccc2cccnc12)Nc1ccc(C(=O)/C=C/c2ccc(Cl)cc2)cc1`, the growth is 105%.
Take `Oc1ccc(CSc2nnc(-c3ccc(Br)cc3)n2-c2ccccc2)c2cccnc12`: the growth is 54.4%.
Regarding `COc1ccccc1N1CCN(C2=NN=C(c3cccc(Cl)c3)c3ccccc3C2)CC1`, the growth was 40.4%.
With `O=C1/C(=C/c2ccc([N+](=O)[O-])cc2)SC(=Nc2ccccc2)N1Nc1ccccc1`, the growth was 75.8%.
On to `COc1ccc([C@H]2c3[nH]c4ccccc4c3C[C@@H]3C(=O)N(C4CCN(Cc5ccccc5)CC4)CC(=O)N23)c(OC)c1`, for which the growth is 90%.
Turning to `CC1OC(O[C@@H]2[C@H](O)C(CO)OC(O[C@H]3COC(O[C@H]4CC[C@]5(C)[C@H]6CC[C@]78OC[C@@]9(CCC(C)(C)C[C@H]97)[C@H](O)C[C@@]8(C)[C@]6(C)CC[C@H]5C4(C)C)[C@@H](OC4OC(CO)[C@@H](O)[C@@H](O)[C@@H]4O)[C@@H]3O)[C@H]2OC2OC[C@@H](O)[C@@H](O)[C@@H]2O)[C@@H](O)[C@@H](O)[C@H]1O` (some centres undefined), the growth was -69% (active).
Turning to `N#Cc1c(-c2cccs2)cc(-c2cnccn2)nc1SCC(=O)NNC(=S)Nc1ccc(F)cc1`, the growth was 109%.
Regarding `O=C1NC(=O)c2c1c1c3ccccc3ccc1c1[nH]c3ccccc3c21`, the growth was 49.6%.
Take `COc1ccc(-c2ccc3c4c(cccc24)C(=O)N(N2C(=O)c4cccc5cccc(c45)C2=O)C3=O)cc1`: the growth was 101%.
On the same count and under the same terms, with `NS(=O)(=O)c1ccc(Nc2nc(N/N=C/c3ccc(C(F)(F)F)cc3)nc(Nc3ccccc3)n2)cc1` the figure was 67.5%; with `COc1cc(CNC(=O)/C=C/c2ccccc2)ccc1OCC(=O)NO`, 102%; with `NS(=O)(=O)c1ccc(Nc2nc(N/N=C/c3ccc(F)cc3)nc(Nc3ccccc3)n2)cc1`, 75.3%.
For `C=C1C(=O)O[C@@H]2C[C@@H](C)[C@H](OC)CC(=O)[C@](C)(OC(C)=O)C[C@H](OC(=O)/C(C)=C\C)[C@@H]12`, the growth is 115%.
As to `O=C(c1ccc(O)cc1)[C@@H]1[C@@H]2CCCN2[C@@]2(C(=O)N(C(=O)c3ccc(F)cc3)c3ccccc32)[C@H]1c1ccc(F)cc1`, the growth is 111%.
The same measure, in the same setting: for `Cc1ccc(-n2cc(/C=C/C(=O)c3ccc(S(C)(=O)=O)cc3)c(-c3ccc(S(C)(=O)=O)cc3)n2)cc1` the value was 98.3%; for `Cc1ccc(Cc2cnc(NC(=O)/C(C#N)=C/c3ccc(-c4ccc(Cl)cc4)o3)s2)cc1`, 100%.
In the case of `C=C(C)C(=O)O[C@H]1C[C@@]2(C)OC(=CC2=O)/C(C)=C\[C@H]2OC(=O)C(=C)[C@H]12`, the growth was -56.4% (active).
Still for that read-out and setting: for `CCN(CC)CCN1C(=O)c2c(c3c4cc(Br)ccc4[nH]c3c3ccc4ccccc4c23)C1=O` the value was -95.2% (active).
On the same count and under the same terms, for `Oc1ccc(CSc2nnc(-c3ccc(Oc4ccccc4)cc3)o2)c2cccnc12` the value was 48.3%; for `O=C1c2c(c3c4cccnc4[nH]c3c3ccc4ccccc4c23)C(=O)N1CCN1CCOCC1`, 98.3%.
The same measure, in the same setting: with `O=c1[nH]c(CCl)nc2c1cnn2-c1ccccc1` the figure was 114%.
On to `C=C1C(=O)O[C@@H]2/C=C(/C)C3=CC(=O)[C@@](C)(C[C@H](OC(=O)/C(C)=C\C)[C@@H]12)O3`, for which the growth is 4.42% (active).
As for `O=C1CC2(CCOCC2)Oc2ncccc21`, the growth was 52.6%.
Same read-out and setting: with `O=C(Nc1ccc(F)cc1)c1cc(-c2ccc(F)cc2F)ccc1O` the figure was 69.4%; with `COc1ccc(/C=N\NC(=O)c2ccc3nc(-c4ccc(Br)cc4)[nH]c3c2)cc1`, 79.2%.
With `O=C(O)c1ccc(-n2cc(CNc3ccc(Cl)cc3)c(-c3ccc(F)cc3)n2)cc1`, the growth is 106%.
In the case of `COc1cc(/C=N/n2cnc3oc(-c4ccccc4)cc3c2=N)cc(CN2CCCC2)c1O`, the growth is 99%.
As for `CCOC(=O)c1c(NCC(=O)Nc2cccc(Cl)c2)sc2c1CCCC2`, the growth is 94.5%.
On to `Cc1ccc(-c2csc(N/N=C/c3nc4ccccc4n3C3CC3)n2)cc1`, for which the growth is 105%.
Consider `C#C[C@]1(O)CC[C@H]2[C@@H]3CC=C4c5sc(Nc6cccc(C)n6)nc5CC[C@]4(C)[C@H]3CC[C@@]21C`, for which the growth is 56.4%.
The same measure, in the same setting: with `COc1ccc(-c2nc(SCC(C)C)nc(N/N=C\c3cccc([N+](=O)[O-])c3)c2C#N)cc1` the figure was 71.5%; with `C=C1C(=O)O[C@@H]2C[C@@H](C)CCC(=O)[C@](C)(OC(C)=O)C[C@H](OC(=O)/C(C)=C\C)[C@@H]12`, 114%; with `C=C1C(=O)O[C@@H]2C[C@@H](C)/C=C\C(=O)[C@](C)(OC(C)=O)C[C@H](OC(=O)/C(C)=C\C)[C@@H]12`, -29.5% (active).
As to `CCCCCCNC(=O)Oc1ccc(/C(=C(/C)c2ccc(OC)cc2)c2ccc(OCCN3CCCC3)cc2)cc1`, the growth was 81.5%.
Consider `CN(C)c1ccc(/C=N/Nc2nc(N/N=C/c3ccc(N(C)C)cc3)nc(N3CCOCC3)n2)cc1`, for which the growth was 110%.
On the same count and under the same terms, for `COc1ccc(-c2oc3cc(O)cc(O)c3c(=O)c2OC)cc1O` the value was 59.8%.
